Giardia FBPA inh-1: Giardia lamblia aldolase inhibition; A8B2U2; purified Giardia FBPA; Potency, µM (doses to about 59.6 µM), inactives show at the highest dose activity, negative = inhibition, most hits filed as inhibitors; 290,000 tested, 0.71% active; also: nearly all actives have a fitted effect of over 55% in size
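40 nM FBPA preincubated 10 min at RT with compound (up to 57.5 uM final), then substrate plus GAPDH/TPI/NAD/arsenate coupling and diaphorase/resazurin added. Fluorescence read after 20 min at RT, 525/598 nm.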
RE007 growth inh: less growth of the S. pombe RE007 Vpr strain. AID 651644. Potency, µM (series often up to 92.2 µM), without a hit: at the top dose activity change, negative = less growth, actives largely listed as inhibitors. S. pombe RE007 Vpr strain, BacTiter-Glo ATP luminescence, 24 h. 360,000 tested, 0.21% active; active = well fitted falling curve with a large enough effect; inconclusive = small, poorly fitted or top-dose-only effect; inactive = no such curve, though single readings can be large or run the other way; also: nearly all actives have a fitted effect of over 50% in size
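Fission yeast RE007 carrying one integrated HIV-1 vpr copy, seeded at OD 0.01 in PMG+AL medium with 23 nL pinned compound. Grown 24 h at 30 degrees; viability read by BacTiter-Glo luminescence after 5 min.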
LmPK inhibitor: inhibitors of Leishmania mexicana pyruvate kinase; 290,000 tested, 0.37% active; Potency, µM (highest dose often 57.5 µM), without a hit: at the highest dose activity change, negative = inhibition, hits mostly inhibitors; Q27686; purified LmPK, Kinase-Glo ATP luminescence, 1 h
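Screened at intermediate enzyme activity to detect both inhibitors and activators: LmPK at 0.1 nM, with a 0.5 nM enzyme column as activation reference. PEP 0.5 mM, ADP 0.1 mM; ATP detected by luminescence after 1 h.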
TbPYK inhibitor: inhibitors of Trypanosoma brucei pyruvate kinase | Q57TT1 | TbPYK enzyme, Kinase-Glo Plus ATP luminescence, 45 min | Potency, µM (highest dose often 76.8 µM), without a hit: top-dose activity, negative = inhibition, usual class: inhibitors | 410,000 tested, 0.12% active | AID 624173; also: nearly all actives have a fitted effect of over 50% in size
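ADP (130 uM final) triggers the TbPYK reaction after compound addition; incubation is 45 min at room temperature. Kinase-Glo Plus is then added and luminescence imaged. Normalized data are fitted to concentration-effect curves.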
Giardia growth: Giardia lamblia growth inhibition; 1,500 tested, 5% active; Potency, µM (titrated, usually from 57.5 µM), inactives show at the top dose activity change, negative = inhibition, most hits filed as inhibitors; shares compounds with Giardia FBPA inh-1; Giardia lamblia trophozoite growth inhibition;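 also: trophozoites exposed to compound for 48 h at 37 °C; nearly all actives have a fitted effect of over 70% in size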
Mammalian tox: toxic to mammalian cells in Giardia aldolase counter-screen. shares compounds with Giardia FBPA inh-1. mammalian cell viability counter-screen, qHTS. Potency, µM (top dose mostly 57.5 µM), for inactives: top-dose viability change, negative = toxicity, actives largely listed as inhibitors. 1,500 tested, 4% active;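 also: Chinese hamster ovary cells used as mammalian cytotoxicity surrogate; viability measured as cellular ATP by luminescence; compound exposure lasted 48 h before reading; nearly all actives have a fitted effect of over 60% in size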
Giardia FBPA inh-2: confirmation of Giardia fructose-bisphosphate aldolase inhibitors | shares compounds with Giardia FBPA inh-1 | purified Giardia aldolase enzyme activity, qHTS | Potency, µM (top dose mostly 57.5 µM), without a hit: at the highest dose activity change, negative = inhibition, actives largely listed as inhibitors | 1,500 tested, 5% active | AID 2787; also: nearly all actives have a fitted effect of over 45% in size
Rabbit aldolase: rabbit FBP aldolase inhibition by Giardia aldolase hits | Rabbit muscle FBPA enzyme inhibition, selectivity counter-screen | 1,500 tested, 4% active | Potency, µM (doses to about 57.5 µM), for inactives: at the highest dose activity, negative = inhibition, usual class: inhibitors | shares compounds with Giardia FBPA inh-1; also: nearly all actives have a fitted effect of over 60% in size
Target sequence (P00883 whole entry, looked up): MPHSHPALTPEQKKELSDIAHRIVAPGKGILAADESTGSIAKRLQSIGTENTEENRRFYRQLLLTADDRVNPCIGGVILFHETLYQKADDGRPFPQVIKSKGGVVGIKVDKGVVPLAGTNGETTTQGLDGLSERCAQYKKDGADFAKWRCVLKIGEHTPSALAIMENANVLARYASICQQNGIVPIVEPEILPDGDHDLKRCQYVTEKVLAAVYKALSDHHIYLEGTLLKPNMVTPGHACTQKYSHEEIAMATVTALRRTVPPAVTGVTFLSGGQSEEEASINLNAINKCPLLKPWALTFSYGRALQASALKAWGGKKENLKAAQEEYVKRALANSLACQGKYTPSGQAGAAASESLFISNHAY
GAPDH counter: GAPDH inhibition flagged for Giardia aldolase hits. shares compounds with Giardia FBPA inh-1. GAPDH coupling enzyme counterscreen, biochemical, qHTS. Potency, µM (highest dose often 57.5 µM), for inactives: at the highest dose activity change, negative = inhibition, hits mostly inhibitors. 1,500 tested, 6% active; also: nearly all actives have a fitted effect of over 55% in size
Starred values were filed as active, the others as inactive; ? = inconclusive; · = not tested or not shown; [ ] = dose if it differs, or a comment. In the library only some 0.95% were active in any assay of this set; here they are far more common. Unless noted, calls follow the shape of the dose curve; as a rule, active = well fitted curve in the direction sought with a large enough effect; inconclusive = small, poorly fitted or top-dose-only effect, or another doubt; inactive = no such curve, though single readings can be large; an effect the other way counts as inactive or inconclusive. % is scaled to controls: 0 for no effect and ±100 for the full control effect; potency is read from the fitted curve at half-maximal effect.

SMILES	Giardia FBPA inh-1	RE007 growth inh	LmPK inhibitor	TbPYK inhibitor	Giardia growth	Mammalian tox	Giardia FBPA inh-2	Rabbit aldolase	GAPDH counter
COc1cccc(N2CCN(C(=O)c3ccc(CSc4nc5ccncc5[nH]4)cc3)CC2)c1	-28.6%	-7.9%	0.7%	26.1%	·	·	·	·	·
CC(=O)c1cccc(NC(=S)NC(=O)c2cncc(Br)c2)c1	12.6µM*	9.1%	-5.7%	-1.9%	-10.2%[10.4 µM]	14.6%	9.4%	10.5%	6.6%
Cc1csc(N/N=C/c2ccccn2)n1	15.8µM*	?	-22.0%[11.5 µM]	-22.6%	-6.5%[10.4 µM]	25.1µM*	-3.4%	-0.7%	-10.5%
CC(C)(C)S(=O)(=O)N1Cc2cc(CO)cc(CCO)c2[C@@H]1CCO	·	-10.1%	·	5.5%	·	·	·	·	·
CCN(C(=O)Cn1ncc2c(=O)oc3ccc(C)cc3c21)c1cc(OC)ccc1OC	·	·	·	0.1%	·	·	·	·	·
CCCc1cc(-c2n[nH]c(=S)n2CC(C)C)cs1	11.3%	23.0%	?	?	·	·	·	·	·
Cc1c(N=Nc2c(O)[nH]c(=O)[nH]c2=O)c(=O)n(-c2ccccc2)n1C	15.8µM*	5.2%	-2.8%	3.8%	2.3%[10.4 µM]	22.1%	-3.1%	-20.4%	-9.3%
CCc1nnc(SC(C)C(=O)Nc2nccs2)n1C (stereo unspecified)	·	-1.6%	-2.4%	-4.2%	·	·	·	·	·
CNC(=S)NNS(=O)(=O)c1ccc(OC)cc1OC	19.9µM*	7.2%	7.5%	-20.9%	22.0%	-3.7%	2.2%	5.6%	7.1%
CCOc1ccc(N2C(=O)CC(N3CCN(C(=O)CN4CCCC4)CC3)C2=O)cc1 (stereo unspecified)	4.9%	-15.6%	-0.9%	-11.6%	·	·	·	·	·
Cc1ccc2c(=O)c(C(=O)c3ccc(F)cc3)cn(CC(=O)NCc3ccccc3Cl)c2n1	·	·	·	0.1%	·	·	·	·	·
O=C(NC(=S)Nc1ccccn1)c1cccc([N+](=O)[O-])c1	15.8µM*	-15.8%	1.5%	-0.2%	?	-7.3%	4.7%	6.2%	13.4%
C=C1CCN(C(CC(C)C)C(=O)Nc2ccc(OC)cc2)S(=O)(=O)c2ccccc21 (stereo unspecified)	-18.1%	·	·	·	·	·	·	·	·
CC(C)C(N)c1csc(NC(=O)Nc2ccc(OC(F)(F)F)cc2)n1 (stereo unspecified)	·	27.6%	·	-8.3%	·	·	·	·	·
COc1ccc(CNc2ccnc(-c3ccccc3CN(C)C)n2)c(OC)c1	6.2%	·	·	·	·	·	·	·	·
O=C(NC(=S)Nc1ccccn1)c1cncc(Br)c1	-25.9%	-11.2%	-3.0%	1.6%	·	·	·	·	·
COc1ccc(CN2CCN(Cc3ccccc3F)CC2)cc1	15.8µM*	-16.7%	-4.8%	8.1%	16.5%	-3.1%	-1.4%	8.8%	1.1%
Cc1cccnc1NC(=S)NC(=O)c1cccs1	19.9µM*	4.1%	-21.3%	-13.1%	0.3%[10.4 µM]	31.6µM*	-1.2%	5.8%	14.7%
O=[N+]([O-])c1cc(CN2CCN(c3cccc(C(F)(F)F)c3)CC2)c2cccnc2c1O	15.8µM*	-7.7%	1.6%[11.5 µM]	-6.0%	-16.7%	-28.0%	-9.6%	-19.1%	-21.5%
Cc1ccc(Cl)cc1N1CCN(C(c2ccc(F)cc2)c2nnc(-c3ccccc3)o2)CC1 (stereo unspecified)	·	·	·	-5.2%	·	·	·	·	·
CCN(CC)S(=O)(=O)c1ccc(C(=O)Nc2nnc(COC)o2)cc1	17.7µM*	2.9%	7.2%	0.0%	8.9%	16.0%	6.0%	17.8%	18.7%
CN(C)CCCC(=O)c1ccc2c(c1)OCO2	-2.7%	-7.5%	1.9%	-3.0%	·	·	·	·	·
Cc1cccc2c(N)c3c(nc12)N(C)CC3	15.8µM*	·	-0.4%	1.1%	?	11.7%	-1.2%	-5.9%	7.6%
C=CCC1(C(C)CCC)C(=O)NC(=O)NC1=O (stereo unspecified)	·	·	·	0.0%[157 µM]	·	·	·	·	·
O=C(N/N=C/c1ccccn1)c1cc(C2CC2)[nH]n1	17.7µM*	-6.6%	-0.6%	-1.5%	?	-6.5%	-3.1%	-2.0%	5.3%
Cc1ccccc1/C=N/Nc1nc2ccccc2c(=O)n1O	17.7µM*	6.2%	2.4%	-20.9%	?	-5.8%	-21.8%	-13.6%	-14.6%
O=C(O)c1ncn(Cc2ccccc2)c1C(=O)O	7.92µM*	-8.0%	-8.0%	0.0%	?	-4.5%	6.9%	2.9%	6.5%

High-throughput results (PubChem BioAssay)
